This is an account of results in the supplement of paper PMC4683952.

Structures can show the parent of a compound that is named as a salt. Hit rate of the full screen: of about 1,200 compounds, about 50 (4%) showed activity. This is one part of a sample in which actives are shown more often than they occur. Rule as the data show it: all actives reach 1.3 or more but so do some inactives.

This assay concerns Lgr5 (MarsCy1-Lgr5-EGFP, U2OS). Nature of the assay: cell-surface Lgr5 expression (SCi1 fluorescence, background-subtracted) relative to WT DMSO (fold of DMSO control); higher = more Lgr5 at the plasma membrane, active = hit call of the paper. The note with it: U2OS MarsCy1-Lgr5-EGFP stable; treatment time: overnight; 16 µM; library: Johns Hopkins Clinical Compound Library.
Take `C=CC(N)CCC(=O)O` (configuration not stated) [Vigabatrin]: the “cell-surface Lgr5 expression” value was 1.52 (active).
For `NC(=O)N[C@@H](CCC(=O)O)C(=O)O` [Carglumic acid (N-Carbamyl-L-Glutamic Acid)], the “cell-surface Lgr5 expression” value was 1.08 (inactive).
As to `NC(CCC(=O)O)C(=O)O` (racemic) [DL-Glutamic acid monohydrate], the “cell-surface Lgr5 expression” value was 0.692 (inactive).
For the molecule `OCc1ccccc1O[C@@H]1O[C@H](CO)[C@@H](O)[C@H](O)[C@H]1O` [Salicin], the “cell-surface Lgr5 expression” value was 1.17 (inactive).
On to `CC(C)COCC(CN(Cc1ccccc1)c1ccccc1)N1CCCC1` (configuration not stated) [Bepridil], for which the “cell-surface Lgr5 expression” value is 1.31 (active).
The same measure for `c1ccc(CN(CC2=NCCN2)c2ccccc2)cc1` [Antazoline phosphate salt]: 1.28 (inactive); for `c1ccc(CN(CC2=NCCN2)c2ccccc2)cc1` [Antazoline]: 1.21 (inactive).
For the molecule `Nc1c(Br)cc(Br)cc1CN[C@H]1CC[C@H](O)CC1` [Ambroxol hydrochloride], the “cell-surface Lgr5 expression” value was 1.54 (active).
Consider `O=C1OC(c2ccc(O)cc2)(c2ccc(O[C@@H]3O[C@H](C(=O)O)[C@@H](O)[C@H](O)[C@H]3O)cc2)c2ccccc21` (stereo partly drawn) [Phenolphthalein beta-D-glucuronide sodium salt], for which the “cell-surface Lgr5 expression” value was 1 (inactive).
Take `NCCC[C@H](N)C(=O)O` [L-Ornithine]: the “cell-surface Lgr5 expression” value was 0.718 (inactive).
Take `[K+].[OH-]` [Potassium hydroxide]: the “cell-surface Lgr5 expression” value was 1.11 (inactive).
The same measure for `CN1C(CCl)Nc2cc(Cl)c(S(N)(=O)=O)cc2S1(=O)=O` (configuration not stated) [Methyclothiazide]: 0.905 (inactive); for `C=CCSCC1Nc2cc(Cl)c(S(N)(=O)=O)cc2S(=O)(=O)N1` (configuration not stated) [Althiazide]: 1.27 (inactive).
On to `NS(=O)(=O)c1cc2c(cc1Cl)NC(C(Cl)Cl)NS2(=O)=O` (configuration not stated) [Trichlormethiazide], for which the “cell-surface Lgr5 expression” value was 1.44 (active).
Turning to `CNCC(O)c1ccc(OC(=O)C(C)(C)C)c(OC(=O)C(C)(C)C)c1` (configuration not stated) [Dipivefrin HCl], the “cell-surface Lgr5 expression” value is 1.42 (active).
Regarding `CNC[C@H](O)c1cccc(O)c1` [L-Phenylephrine hydrochloride], the “cell-surface Lgr5 expression” value is 0.598 (inactive).
Regarding `CC(C)(C)NCC(O)c1ccc(O)c(CO)c1` (configuration not stated) [Albuterol (Salbutamol)], the “cell-surface Lgr5 expression” value was 1.22 (inactive).
In the case of `CCC(C)C(C(=O)OCC[N+](C)(CC)CC)c1ccccc1` (configuration not stated) [Valethamate bromide], the “cell-surface Lgr5 expression” value was 1.1 (inactive).
For the molecule `CCN(CC)C(=S)S` [Ditiocarb (Diethyldithiocarbamic acid sodium, thiocarb)], the “cell-surface Lgr5 expression” value was 1.05 (inactive).
On to `O=C(OCC(O)CO)c1ccccc1Nc1ccnc2cc(Cl)ccc12` (configuration not stated) [Glafenine], for which the “cell-surface Lgr5 expression” value is 1.63 (active).
On to `CCN(CC)CCCC(C)Nc1ccnc2cc(Cl)ccc12` (configuration not stated) [Chloroquine diphosphate salt], for which the “cell-surface Lgr5 expression” value is 1.53 (inactive).
In the case of `CCN(CC)Cc1cc(Nc2ccnc3cc(Cl)ccc23)ccc1O` [Amodiaquin], the “cell-surface Lgr5 expression” value is 1.47 (inactive).
